Test systems include K-562 leukemia; MALME-3M melanoma; MDA-MB-231 breast; RXF 393 renal; SF-268 CNS; SF-295 CNS; SF-539 CNS; UACC-257 melanoma; M14 melanoma; HCT-15 colon.
Assay in all cases: NCI-60 one-dose screen, 48 h (100 = growth as untreated, 0 = no growth, -100 = all killed)
Common to all, as to conditions: 10 µM

About 83,000 compounds went through this panel and 20% of them were active in at least one assay; those are over-represented in the sample as a whole.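 The test compound was applied at a single concentration to cells in 96-well plates for 48 hours, and percent growth was recorded.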 Values without a mark were called inactive. Activity calls are given as the source filed them. How the source made its calls: active means growth percent below 10; inactive means the rest.

Take `CN(C)C=Nc1cc(Cl)ccc1Cl`: the growth in the assay with K-562 leukemia is 110%; in the assay with MALME-3M melanoma it was 118%; in the assay with MDA-MB-231 breast, 103%; in the assay with RXF 393 renal, 112%; in the assay on SF-268 CNS it was 112%; with SF-295 CNS, 97%. Besides, the growth in the assay with SF-539 CNS was 111%; in the assay with UACC-257 melanoma, 90.2%; in the assay on M14 melanoma it was 107%; in the assay on HCT-15 colon it was 103%.

For `Cc1ccc(NC(=O)NC2CCCCC2)cc1`, the growth with K-562 leukemia was 98%; with MALME-3M melanoma, 108%; in the assay with MDA-MB-231 breast it was 115%; in the assay on RXF 393 renal, 102%; in the assay with SF-268 CNS it was 108%; in the assay with SF-295 CNS, 105%. For the same compound, the growth with SF-539 CNS was 102%; in the assay on UACC-257 melanoma it was 80.6%; with M14 melanoma it was 107%; with HCT-15 colon it was 96.3%.

As for `Cc1ccc(Nc2cc(C)nc(NCCCNc3ccnc4cc(Cl)ccc34)n2)cc1`, the growth is -55% (active) in the assay with K-562 leukemia; -80.5% (active) with MALME-3M melanoma; -92.4% (active) with MDA-MB-231 breast; -92.1% (active) in the assay on RXF 393 renal; -85% (active) in the assay with SF-268 CNS; -85.6% (active) in the assay on SF-295 CNS. The growth in the assay with SF-539 CNS was -96.9% (active); in the assay on M14 melanoma, -86% (active); with HCT-15 colon it was -71.7% (active).

As to `CN(C)Cc1cn(-c2ncc(-c3ccc(C(F)(F)F)cc3)c(NC3CCCCCC3)n2)nn1`, the growth was 38.2% in the assay on K-562 leukemia; 73.5% in the assay with MALME-3M melanoma; 89.5% in the assay with MDA-MB-231 breast; 93.6% in the assay on RXF 393 renal; 88.5% in the assay on SF-268 CNS; 94.3% in the assay on SF-295 CNS. The results for the growth in the assay with SF-539 CNS, in the assay on UACC-257 melanoma and in the assay with HCT-15 colon were 99.3%, 82.8% and 94.1%, respectively.

`Cc1nc2ccc(CN(C)c3ccc(C(=O)N[C@@H](CCC(=O)O)C(=O)O)s3)cc2c(=O)[nH]1`: the growth with K-562 leukemia was 30.6%; in the assay on MALME-3M melanoma it was 60.7%; with MDA-MB-231 breast, 89.4%; in the assay with RXF 393 renal, 31.8%; with SF-268 CNS it was 26.4%; with SF-295 CNS, 22.9%. Besides, the growth in the assay with SF-539 CNS is 6.05% (active); in the assay with UACC-257 melanoma, 46.7%; in the assay on HCT-15 colon it was 74.5%.

Turning to `CCCCCCCC(C)NCCO` (configuration not stated), the growth in the assay with K-562 leukemia is 103%; with MALME-3M melanoma, 107%; in the assay on MDA-MB-231 breast it was 123%; in the assay on RXF 393 renal, 105%; in the assay on SF-268 CNS it was 106%; in the assay with SF-295 CNS, 90%. Further, the growth with SF-539 CNS was 105%; in the assay on UACC-257 melanoma, 90.8%; in the assay with M14 melanoma it was 105%; in the assay with HCT-15 colon, 116%.

For `COc1cc(Nc2ccnc(NCCNc3ccnc4cc(Cl)ccc34)n2)cc(OC)c1`, the growth in the assay with K-562 leukemia was 2.17% (active); with MALME-3M melanoma it was -68.3% (active); with MDA-MB-231 breast it was 27.1%; in the assay with RXF 393 renal, 46.2%; with SF-268 CNS it was 50.5%; with SF-295 CNS, 39.9%. For the same compound, the growth in the assay with SF-539 CNS is -65.9% (active); with M14 melanoma, -79.9% (active); in the assay with HCT-15 colon, 28.8%.

In the case of `Fc1cc(C(F)(F)F)ccc1-c1cncnc1NC1CCCCCC1`, the growth in the assay with K-562 leukemia was 91.3%; with MALME-3M melanoma it was 118%; in the assay on MDA-MB-231 breast it was 91%; with RXF 393 renal, 88.5%; in the assay with SF-268 CNS, 115%; with SF-295 CNS, 94.5%. Also, the growth is 94.8% in the assay with SF-539 CNS, 93.9% in the assay with UACC-257 melanoma, 105% in the assay on M14 melanoma and 95.6% with HCT-15 colon.

On to `CCN1CCN(c2nc3ccccc3c3c(=O)c4ccccc4sc23)CC1`, for which the growth was 12.8% in the assay on K-562 leukemia; 52.5% with MALME-3M melanoma; -2.38% (active) in the assay with MDA-MB-231 breast; 29.8% in the assay with RXF 393 renal; 45.6% with SF-268 CNS; 24.6% in the assay on SF-295 CNS. For the same compound, the results for the growth with SF-539 CNS, in the assay on UACC-257 melanoma and with HCT-15 colon were 48%, 73.9% and 31.8%, respectively.

As for `Cc1cc(=O)[nH]c(N/N=C/c2ccccc2O)n1`, the growth is 59.9% in the assay with K-562 leukemia; 35.1% with MALME-3M melanoma; 76.6% in the assay on MDA-MB-231 breast; 90% with RXF 393 renal; 39.1% in the assay with SF-268 CNS; 43.2% in the assay on SF-295 CNS. The growth was 96.8% with SF-539 CNS, 88% in the assay with UACC-257 melanoma and 40.7% in the assay with HCT-15 colon.

For `O=C1CC[C@@H]2CCCC[C@@H]2C1`, the growth is 110% in the assay on K-562 leukemia; 98.8% in the assay with MALME-3M melanoma; 96% in the assay on MDA-MB-231 breast; 130% in the assay on RXF 393 renal; 113% in the assay on SF-268 CNS; 110% with SF-295 CNS. The growth with SF-539 CNS is 102%; in the assay on UACC-257 melanoma, 116%; in the assay with M14 melanoma, 101%; in the assay with HCT-15 colon it was 113%.

`O=C1/C(=C\c2ccc(Cl)cc2)CN(C(=S)Nc2ccccc2)C/C1=C\c1ccc(Cl)cc1`: the growth was 2.61% (active) in the assay on K-562 leukemia; -39.9% (active) in the assay with MALME-3M melanoma; -17.3% (active) in the assay on MDA-MB-231 breast; -88.6% (active) in the assay on RXF 393 renal; -72.4% (active) in the assay with SF-268 CNS; -53.3% (active) in the assay with SF-295 CNS. In addition, the growth in the assay with SF-539 CNS is -94.4% (active); with UACC-257 melanoma, -55.4% (active); with M14 melanoma it was -65.3% (active); in the assay with HCT-15 colon, -34.7% (active).

Regarding `N#Cc1c(C#N)c(SSc2c(C#N)c(C#N)c(N)n2-c2ccccc2)n(-c2ccccc2)c1N`, the growth was -17.7% (active) with K-562 leukemia; 95.1% in the assay with MALME-3M melanoma; 100% in the assay on MDA-MB-231 breast; 98.8% with RXF 393 renal; 112% in the assay on SF-268 CNS; 115% in the assay with SF-295 CNS. In addition, the growth with SF-539 CNS was 103%; in the assay with UACC-257 melanoma, 103%; in the assay with HCT-15 colon, 102%.

`C#Cc1ccc(-n2c(/C=C/c3cc(OC)cc(OC)c3)nc3ncccc3c2=O)cc1`: the growth in the assay on K-562 leukemia is 75.3%; in the assay on MALME-3M melanoma, 83.2%; with MDA-MB-231 breast, 53.5%; with RXF 393 renal, 64.8%; with SF-268 CNS it was 65.3%; in the assay with SF-295 CNS, 75.7%. Besides, the growth in the assay on SF-539 CNS is 87.8%; in the assay with UACC-257 melanoma, 66.3%; in the assay with HCT-15 colon it was 82.8%.

These data come from PubChem BioAssay (NCI).
